An excerpt weighted towards active compounds, which were near 3.5% of everything screened.
Autofluor counter = counter-screen for toxin protease inhibitors: compound fluorescence. compound autofluorescence counterscreen, microsphere flow cytometry; stronger effect = higher value. 360,000 tested, 3.1% active. AID 624483. fluorescence intensity (concentration not given with the values); in the data active means fluorescence intensity above about 16000; inconclusive means no clear call, values can overlap the other calls
BoNT-A LC inh2 = BoNT A light chain protease inhibition | AID 588499 | multiplex microsphere protease substrate cleavage, flow cytometry | inhibition, % at 10 µM | 360,000 tested, 0.17% active; further: plate controls were buffer without enzyme for full effect and enzyme alone for no effect
Anthrax LF inh2 = anthrax lethal factor protease inhibition. P15917. multiplex microsphere protease cleavage assay, LF. inhibition, % at 10 µM. 360,000 tested, 0.12% active. AID 588501; further: plate controls were buffer without enzyme for full effect and enzyme alone for no effect
Target sequence (P15917 whole entry, looked up): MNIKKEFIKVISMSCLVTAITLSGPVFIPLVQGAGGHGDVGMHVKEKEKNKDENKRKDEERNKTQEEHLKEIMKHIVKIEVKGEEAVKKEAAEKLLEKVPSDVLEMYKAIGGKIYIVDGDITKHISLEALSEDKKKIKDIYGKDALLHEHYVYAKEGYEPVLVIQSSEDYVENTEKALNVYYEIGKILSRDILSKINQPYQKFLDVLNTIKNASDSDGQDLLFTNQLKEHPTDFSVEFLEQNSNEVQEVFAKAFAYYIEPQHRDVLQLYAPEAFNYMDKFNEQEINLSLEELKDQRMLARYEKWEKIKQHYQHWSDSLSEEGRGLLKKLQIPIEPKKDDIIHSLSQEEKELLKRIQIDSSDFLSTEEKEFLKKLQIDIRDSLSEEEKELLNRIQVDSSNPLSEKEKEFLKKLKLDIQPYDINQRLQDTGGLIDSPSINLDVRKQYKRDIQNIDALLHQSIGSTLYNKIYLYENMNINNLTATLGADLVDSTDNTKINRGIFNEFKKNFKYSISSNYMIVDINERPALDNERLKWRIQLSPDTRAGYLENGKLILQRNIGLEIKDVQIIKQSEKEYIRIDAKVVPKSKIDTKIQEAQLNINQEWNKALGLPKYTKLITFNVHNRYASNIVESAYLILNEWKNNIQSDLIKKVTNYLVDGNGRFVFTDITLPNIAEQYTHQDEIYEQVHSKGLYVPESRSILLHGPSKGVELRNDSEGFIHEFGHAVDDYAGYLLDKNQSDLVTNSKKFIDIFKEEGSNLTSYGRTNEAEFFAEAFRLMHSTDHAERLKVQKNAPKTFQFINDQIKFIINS
BoNT-F LC inh = blocks Botulinum neurotoxin F light chain protease. 360,000 tested, 0.22% active. AID 588497. Multiplex microsphere protease cleavage assay, flow cytometry. inhibition, % at 10 µM; in the data active means inhibition above about 35%, passing the limit was not always enough; inconclusive means no clear call, values can overlap the other calls; further: plate controls were buffer without enzyme for full effect and enzyme alone for no effect
BH1578 lux ind = induces V. cholerae light production without autoinducers; V. cholerae BH1578 lux reporter, luminescence, 6 h; activation, % at 18.7 µM; 350,000 tested, 0.16% active; in the data active means activation mostly above about 9.7%, no sharp cut-off; inconclusive means no clear call, values can overlap the other calls; inactive means mostly below about 3.7%
* marks the source's active call; other numbers are inactive results. Unless noted, no stated cut-off is given here; in the data, active means inhibition above about 30%; inconclusive means no clear call, values can overlap the other calls; inactive means below that.

CCc1ccc(-c2nc(NC(=S)NC(=O)c3cccs3)sc2C)cc1 was read as Autofluor counter 23514*, BoNT-A LC inh2 -1, Anthrax LF inh2 0, BoNT-F LC inh -1 and BH1578 lux ind inactive.
COc1cc(CN2CCC(C(=O)N3CCN(c4ccccc4F)CC3)CC2)cc(OC)c1OC was read as Autofluor counter 16517*, BoNT-A LC inh2 -1, Anthrax LF inh2 -2, BoNT-F LC inh -3 and BH1578 lux ind inactive.
CCCOc1ccc(CSc2nc3ccccc3[nH]2)cc1 was read as Autofluor counter 22003*, BoNT-A LC inh2 inconclusive, Anthrax LF inh2 -5, BoNT-F LC inh 3 and BH1578 lux ind inactive.
Screening CCOc1ccc(CNC(=O)CCn2c(=O)oc3ccccc32)cc1 returned Autofluor counter 16172*, BoNT-A LC inh2 1, Anthrax LF inh2 -5, BoNT-F LC inh -2 and BH1578 lux ind inactive.
Screening COc1ccc(C(=O)N(CN2CCCC2=O)c2cc(C)on2)cc1OC returned Autofluor counter 21141*, BoNT-A LC inh2 4, Anthrax LF inh2 2, BoNT-F LC inh 6 and BH1578 lux ind inactive.
For CCOc1ccccc1NC(=O)Cn1c(=O)oc2ccccc21 the results were Autofluor counter 3298, BoNT-A LC inh2 -1, Anthrax LF inh2 -1, BoNT-F LC inh -2 and BH1578 lux ind 0.
For COc1ccccc1OCC(=O)N/N=C1/C=C(C)CC1 the results were Autofluor counter 5151, BoNT-A LC inh2 0, Anthrax LF inh2 -5, BoNT-F LC inh 2 and BH1578 lux ind 0.
CC(C)(C)NC(=O)C(c1ccccc1)N(C(=O)c1ccco1)C1CC1 (stereo not drawn) was read as Autofluor counter 21553*, BoNT-A LC inh2 inconclusive, Anthrax LF inh2 -5, BoNT-F LC inh 2 and BH1578 lux ind inactive.
O=C1NC(=O)C2(Cc3ccccc3N3CCOCC32)C(=O)N1c1ccccc1 (stereo not drawn) was read as Autofluor counter 22770*, BoNT-A LC inh2 1, Anthrax LF inh2 -1, BoNT-F LC inh 0 and BH1578 lux ind 0.
Screening Cn1c(=O)c2c(ncn2CC(=O)N/N=C/c2ccc(Br)s2)n(C)c1=O returned Autofluor counter 2844, BoNT-A LC inh2 0, Anthrax LF inh2 -1, BoNT-F LC inh 0 and BH1578 lux ind inactive.
CCN(Cc1ccccc1)Cc1c(C)[nH]c2c(C)c(C)ccc2c1=O was read as Autofluor counter 20905*, BoNT-A LC inh2 inconclusive, Anthrax LF inh2 -4, BoNT-F LC inh -4 and BH1578 lux ind inactive.
O=C1Nc2ccccc2C(=O)N2C[C@@H](O)C[C@H]12 was read as Autofluor counter 3353, BoNT-A LC inh2 -2, Anthrax LF inh2 2, BoNT-F LC inh 0 and BH1578 lux ind inactive.
`Cc1ccc(C(O)c2ncc(-c3ccc(Cl)cc3)[nH]2)cc1` (stereo not drawn) gave Autofluor counter 3819, BoNT-A LC inh2 0, Anthrax LF inh2 -1, BoNT-F LC inh 6 and BH1578 lux ind 1.
O=C(NCc1cccs1)c1ccc(Cl)s1 was read as Autofluor counter 24555*, BoNT-A LC inh2 -2, Anthrax LF inh2 -1, BoNT-F LC inh -4 and BH1578 lux ind 3.
Screening Cc1cc(C)cc(NC(=O)CC2NCCNC2=O)c1 (stereo not drawn) returned Autofluor counter 16440*, BoNT-A LC inh2 inconclusive, Anthrax LF inh2 -2, BoNT-F LC inh -2 and BH1578 lux ind 0.
Screening Cc1ccc(CN2CCN(/N=C/c3ccc(O)c(O)c3)CC2)cc1 returned Autofluor counter 3261, BoNT-A LC inh2 1, Anthrax LF inh2 17, BoNT-F LC inh -1 and BH1578 lux ind 0.
For CC1(C)Cc2c(sc3nc(-c4ccccc4)n(N)c(=O)c23)CO1 the results were Autofluor counter 2918, BoNT-A LC inh2 0, Anthrax LF inh2 -1, BoNT-F LC inh -6 and BH1578 lux ind -6.
For Cc1cccc(OCC(=O)NCCCNC(=O)c2cnccn2)c1 the results were Autofluor counter 3081, BoNT-A LC inh2 4, Anthrax LF inh2 -4, BoNT-F LC inh 3 and BH1578 lux ind inactive.
Screening COc1ccccc1-c1cccc(-c2nc(C(=O)Nc3nccs3)cc3c2[C@@H](CCO)N(C(=O)CC2CC2)C3)c1 returned Autofluor counter 6016, BoNT-A LC inh2 0, Anthrax LF inh2 4 and BoNT-F LC inh -6.
For COc1ccc(OCC(O)Cn2c(=N)n(Cc3ccccc3)c3ccccc32)cc1 (stereo not drawn) the results were Autofluor counter 9484, BoNT-A LC inh2 0, Anthrax LF inh2 -8, BoNT-F LC inh -7 and BH1578 lux ind 0.
`COc1ccc(NC(=O)C(CC(C)C)NC(=O)C2CCCCC2)c(OC)c1` (stereo not drawn) gave Autofluor counter 4446, BoNT-A LC inh2 0, Anthrax LF inh2 0, BoNT-F LC inh -18 and BH1578 lux ind 1.
`O=C(Nc1ccc2oc(-c3ccncc3)nc2c1)c1ccc2c(c1)OCCO2` gave Autofluor counter 3854, BoNT-A LC inh2 -1, Anthrax LF inh2 -1, BoNT-F LC inh 1 and BH1578 lux ind -1.
O=S(CC(O)COCc1ccc(Cl)cc1)c1ccccn1 (stereo not drawn) was read as Autofluor counter 21318*, BoNT-A LC inh2 3, Anthrax LF inh2 2, BoNT-F LC inh 2 and BH1578 lux ind 1.
CC1CCN(CC(=O)NCc2ccccc2)CC1 was read as Autofluor counter 22476*, BoNT-A LC inh2 0, Anthrax LF inh2 0, BoNT-F LC inh -1 and BH1578 lux ind inactive.
`CCOc1nc(Nc2ccc(OC)cc2OC)nc(OCC)n1` gave Autofluor counter 4415, BoNT-A LC inh2 -1, Anthrax LF inh2 1, BoNT-F LC inh inconclusive and BH1578 lux ind inactive.
CCc1ccccc1NC(=S)N1N=CCC1c1ccccc1 (stereo not drawn) was read as Autofluor counter 2207, BoNT-A LC inh2 0, Anthrax LF inh2 0, BoNT-F LC inh -3 and BH1578 lux ind 0.
`C/C=C/c1cnc2c(c1)C(=O)N([C@H](C)CO)C[C@H](C)[C@@H](CN(C)C(=O)CN1CCOCC1)O2` gave Autofluor counter 3701, BoNT-A LC inh2 0, Anthrax LF inh2 2, BoNT-F LC inh -1 and BH1578 lux ind inactive.
`CC(=O)Nc1ccc(S(=O)(=O)N2CCN(CC(=O)N3CCOCC3)CC2)cc1` gave Autofluor counter 6049, BoNT-A LC inh2 0, Anthrax LF inh2 5, BoNT-F LC inh -1 and BH1578 lux ind -1.
CC(NC(=O)C1CCC(C)(C(=O)O)C1(C)C)c1ccccc1 (stereo not drawn) was read as Autofluor counter 3789, BoNT-A LC inh2 -3, Anthrax LF inh2 -7, BoNT-F LC inh -14 and BH1578 lux ind -2.
Cc1ccc(S(=O)(=O)N2CCCC(C(=O)NCc3ccco3)C2)cc1Cl (stereo not drawn) was read as Autofluor counter 19976*, BoNT-A LC inh2 11, Anthrax LF inh2 0, BoNT-F LC inh 13 and BH1578 lux ind 1.
COc1cccc(-n2nnc3c(=O)n(CC(=O)Nc4ccccc4C)cnc32)c1 was read as Autofluor counter 6249, BoNT-A LC inh2 0, Anthrax LF inh2 -6, BoNT-F LC inh 6 and BH1578 lux ind -1.
`COc1ccccc1NC(=O)COc1cccc(-n2cnnn2)c1` gave Autofluor counter 18765*, BoNT-A LC inh2 -6, Anthrax LF inh2 -1, BoNT-F LC inh -10 and BH1578 lux ind inactive.
CC(C)C(NC(=O)COc1ccc2ccccc2c1)C(=O)N/N=C/C=C/c1ccccc1 (stereo not drawn) was read as Autofluor counter 22567*, BoNT-A LC inh2 -1, Anthrax LF inh2 2, BoNT-F LC inh -1 and BH1578 lux ind 1.

High-throughput results (PubChem BioAssay)
